MLLE-PAM2 inh: blocks PAM2 peptide binding to the PABP1 MLLE domain | GST-MLLE / FITC-PAM2 fluorescence polarization | 360,000 tested, 0.36% active | AID 588489 | inhibition, % at 20 µM; in the data active means inhibition above about 35%, passing the limit was not always enough
Target sequence (P11940 whole entry, looked up, the tested form may be a part): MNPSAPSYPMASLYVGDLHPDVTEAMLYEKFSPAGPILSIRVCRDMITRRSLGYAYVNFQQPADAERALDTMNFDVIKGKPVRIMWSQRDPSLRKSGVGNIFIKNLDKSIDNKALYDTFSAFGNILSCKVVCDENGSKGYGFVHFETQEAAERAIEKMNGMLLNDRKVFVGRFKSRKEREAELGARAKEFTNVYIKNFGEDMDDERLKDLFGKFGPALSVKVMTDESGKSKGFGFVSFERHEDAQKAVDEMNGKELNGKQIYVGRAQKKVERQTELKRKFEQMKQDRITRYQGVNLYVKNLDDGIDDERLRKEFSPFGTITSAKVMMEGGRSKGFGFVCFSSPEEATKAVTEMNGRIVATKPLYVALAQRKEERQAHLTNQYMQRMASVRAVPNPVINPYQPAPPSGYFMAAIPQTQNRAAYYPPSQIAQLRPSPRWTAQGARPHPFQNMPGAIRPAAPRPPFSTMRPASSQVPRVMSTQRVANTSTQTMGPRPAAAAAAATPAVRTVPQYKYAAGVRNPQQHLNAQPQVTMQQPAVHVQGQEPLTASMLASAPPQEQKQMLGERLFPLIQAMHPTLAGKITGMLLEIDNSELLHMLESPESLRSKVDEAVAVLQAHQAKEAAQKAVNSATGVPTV
PfM18AAP inh: PfM18AAP enzyme inhibition; recombinant PfM18AAP, H-Glu-NHMec fluorogenic cleavage; inhibition, % at 7.35 µM; 290,000 tested, 1.2% active; AID 1822;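 active means inhibition above the campaign mean inhibition over all tested compounds plus 3 SD, cut at about 28% in these data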
PERK inhibitor: inhibitors of human PERK kinase | CHO PERK-DD fusion, SEAP luminescence translation reporter | 220,000 tested, 0.17% active | AID 1416 | Q9NZJ5 | inhibition, % at 5.6 µM;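 active means inhibition above the mean inhibition of all tested compounds plus 3 SD, set separately per screening campaign, cut at about 2.9% in these data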;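 further: PERK kinase domain activated by AP20187 dimerizer at 100 nM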
PABP FP inh: blocks human PABP binding to poly(A) RNA | P11940 | fluorescence polarization | inhibition, % at 35 µM | 290,000 tested, 1% active;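 further: calls also rest on retests at 20 µM and on dose response follow-up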
eIF4H FP inh: inhibitors of RNA binding by human eIF4H; Q15056; inhibition, % at 35 µM; eIF4H fluorescence polarization binding assay; 290,000 tested, 0.94% active;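 further: calls also rest on retests at 20 µM and on dose response follow-up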
eIF4E-4G inh: blocks eIF4E binding to eIF4G | P63073+Q04637 | TR-FRET eIF4E-eIF4GI(517-606) binding, 2 h | inhibition, % at 21.7 µM | 220,000 tested, 0.37% active | AID 782;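 active means inhibition above about 30%, limit read from the data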
Numbers stand for hits; n = inactive; u = inconclusive; x = not tested or not shown; + = active, no number; ! = repeats disagree; [ ] = another dose, or the depositor's remark. An excerpt weighted towards active compounds, which were near 2.4% of everything screened. Unless noted, how the calls were made is not given here.

SMILES	MLLE-PAM2 inh	PfM18AAP inh	PERK inhibitor	PABP FP inh	eIF4H FP inh	eIF4E-4G inh
CC1CCCC(NC(=O)Nc2cccs2)C1C (centres undefined)	n	n	n	n	n	n
O=C1OCCC1Sc1nnc(-c2ccc(Br)cc2)o1 (centres undefined)	n	n	n	n	n	n
COc1ccc(NC(=O)C(=O)N/N=C/c2cccnc2)cc1	n	n	n	n	n	85
CCCC(=O)NC(=S)Nc1sc2c(c1C(N)=O)CCC2	n	n	n	+	n	n
CCOc1ccc(C2=Nn3c(nnc3-c3ccccc3OC)SC2)cc1	n	n	n	n	n	n
CC1CN(c2nc3ccccc3nc2C(C#N)C(=O)NCc2ccc3c(c2)OCO3)CC(C)O1 (centres undefined)	n	n	n	94	n	n
C=CCNC(=S)N/N=C(\C)c1cccc(OC)c1	39.8	n	n	n	n	n
COc1ccc(C(=O)Nc2ccc(Cl)cc2F)cc1S(=O)(=O)N1CCCC1	n	x	x	x	x	x
CC(=O)c1cnc(N(C)C)s1	n	n	n	n	n	n
COc1ccccc1N1CSC2=C(C#N)C(c3ccc(SC)cc3)CC(=O)N2C1 (centres undefined)	n	30	n	n	u	n
CCOC(=O)C(C(C)=O)c1c(Br)c(O)c(O)c2c(C(=O)c3ccc(C)cc3)coc12 (centres undefined)	n	47.3	n	n	n	n
O=C(NNc1nc2c(F)cccc2s1)c1cc(=O)c2ccccc2o1	n	30.4	n	n	n	n
COc1ccc(C(=O)Nc2ccc3oc(Cc4ccc(Cl)cc4)nc3c2)cc1OC	n	n	n	n	n	53
S=c1[nH]nc(-c2cccnc2)n1/N=C/C=C/c1ccco1	n	n	n	n	96	n
Cc1ccc(S(=O)(=O)c2cc3c(=O)n4ccccc4nc3n(CCCN3CCOCC3)c2=N)cc1C	n	n	x	n	n	x
COc1ccccc1CNC(=O)CN1C(=O)c2cccc(N)c2C1=O	n	n	x	n	n	x
Cc1ccc2cc(/C=N/Nc3nc4ccccc4[nH]3)c(Cl)nc2c1	n	n	3.4	n	n	n
COC(=O)Nc1nnc(-c2ccncc2)s1	36	n	n	n	n	n
O=C(O)C(CC1CCCCC1)N1CCS(=O)(=O)CC1 (centres undefined)	n	n	n	n	n	n
CCc1ccc(-c2nc(SCC(=O)NC3CC3)n[nH]2)cc1	n	x	x	x	x	x
Cc1ccc(C(=O)N2CCn3c(C)ccc3C2C)cc1 (centres undefined)	n	n	n	+	64	n
O=C(N=Nc1c(O)[nH]c2ccc([N+](=O)[O-])cc12)c1cc(-c2ccccc2Cl)nc2ccccc12	n	n	n	n	n	34
CCC1CCCCN1CCCNC(=O)c1cc2c(=O)[nH]c3ccccc3c2n1C (centres undefined)	n	n	n	n	n	n
O=C(CCC(=O)Nc1nnc(C2CCCCC2)s1)Nc1ccc(F)cc1	n	29	x	n	n	x
CC1(C)OC(=O)N(Cc2ccco2)C1(C)O (centres undefined)	n	n	n	66	u	n
SMILES	MLLE-PAM2 inh	PfM18AAP inh	PERK inhibitor	PABP FP inh	eIF4H FP inh	eIF4E-4G inh
O=C(NCc1ccccn1)c1cc2n(n1)C(C(F)(F)F)CC(c1ccco1)N2 (centres undefined)	n	31	n	n	n	n
S=c1nccc(-c2cccs2)[nH]1	n	29	n	n	n	n
Nc1[nH][nH]c(=O)c1N=Nc1cccc(Cl)c1	n	n	n	n	n	n
Cc1ccnc(SCc2cc(=O)c(OC(=O)c3cccs3)co2)n1	n	n	n	n	n	n
C=CCNC(=S)NS(=O)(=O)c1cccs1	44	n	n	n	n	n
C(=N\C(/N=C/c1ccco1)c1ccco1)/c1ccco1	n	n	n	108	103	n
CC12C(=O)N(CCC(=O)O)C(=O)C1C1C=CC2C1 (centres undefined)	n	n	n	n	n	n
CCN(CC)C(=O)c1c(Cl)nc(C)c([N+](=O)[O-])c1C	n	n	n	n	n	n
O=C1SC(c2ccccc2)=N/C1=C/c1ccco1	n	n	n	17.5	50.5	n
NC(=O)C1CCN(C(=O)c2cccc(S(=O)(=O)N3CCc4ccccc4C3)c2)CC1	n	n	n	n	n	n
NC(=S)C(c1ccccc1)c1ncc(C(F)(F)F)cc1Cl (centres undefined)	42	n	x	n	n	x
C[n+]1cccc2cccc([O-])c21	n	n	n	47	n	n
COc1ccc(/C=C2\SC(N)=NC2=O)cc1Br	n	n	x	n	n	x
COc1cc(OC)c(C2CC(=O)N3CN(C)CSC3=C2C#N)cc1OC (centres undefined)	n	n	n	n	n	n
COc1ccccc1C(=O)N=Nc1c(O)[nH]c2ccc([N+](=O)[O-])cc12	n	n	n	n	n	n
CCCCNC(=O)CN1C(=O)c2cccc(N)c2C1=O	39	n	n	86	85	n
CC(=O)Nc1ccc(NC(=O)c2c(C)nn(-c3ccccc3)c2Cl)cc1C	n	n	n	n	n	n
CC1CCN(C(=S)c2ccccc2O)CC1	n	n	n	n	n	31[fluorescence artefact?]
O=C(N=C1SC2CS(=O)(=O)CC2N1c1ccc(OC(F)(F)F)cc1)C1CC1 (centres undefined)	n	n	x	n	n	x
O=[N+]([O-])c1ccc(C=NNC(=S)NN=Cc2ccc([N+](=O)[O-])cc2)cc1	n	x	x	x	x	x
COC(=O)[C@@]1(C)[C@H]2C(=O)N(Cc3ccccc3)C(=O)[C@H]2[C@H]2CN=C(SC)N21	n	x	x	x	x	x
NC(=NCCc1ccccc1)NS(=O)(=O)c1ccc2ccccc2c1	n	n	n	n	n	n
Cc1ccc(C)n1/N=C1/NC(=O)CS1	n	n	n	73	92	n
Cc1ccc(C(=O)N2CCCC(N3CCN(c4ccccc4C)CC3)C2)c(=O)[nH]1 (centres undefined)	n	n	x	n	n	x
Brc1cccc(-c2nc3c4ccccc4ccn3c2Cc2ccccc2)c1	n	x	x	x	x	x
CCCCc1c(C)nc2ccc(C(=O)OCC)cc2c1Cl	n	n	n	120	n	n
CC(=O)c1cccc(NC(=O)C2Cc3c(-c4ccco4)ccnc3O2)c1 (centres undefined)	n	x	x	x	x	x
CCOC(=O)C1CCN(S(=O)(=O)c2cccc(-c3cn4cccc(C)c4n3)c2)CC1	n	n	n	n	n	n
CCOc1ccc(/C=N/n2cc(-c3ccccc3)[nH]c2=S)cc1	n	54	n	n	n	n
C(=Nc1cccc2c(N=Cc3ccco3)cccc12)c1ccco1	67	n	n	n	u	n

Source: PubChem BioAssay (several laboratories)
